High-throughput results as filed in PubChem.
This is a sample that favours compounds with a hit; in the whole collection about 3.3% have one here.
PfGluPho inh: PfG6PD (Plasmodium falciparum) enzyme inhibition; PfGluPho enzyme, NADPH resazurin-diaphorase fluorescence; inhibition, % at 20 µM; actives 0.78% (n = 350,000);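 active = inhibition reaching at least a set limit at 20 µM in the primary screen, cut at about 59% in these data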;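 also: 0% = DMSO wells with substrate and 100% = DMSO wells lacking glucose-6-phosphate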
PfM18AAP inh: PfM18AAP enzyme inhibition. recombinant PfM18AAP, H-Glu-NHMec fluorogenic cleavage. inhibition, % at 7.35 µM. actives 1.2% (n = 290,000). AID 1822;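 active = inhibition above the campaign mean inhibition over all tested compounds plus 3 SD, cut at about 28% in these data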;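 also: 0% = plate median of test compound wells and 100% = 2 mM ZnCl2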
MBD2 inh: blocks human MBD2 binding to methylated DNA; inhibition, % at 4.4 µM; Q9UBB5; actives 0.31% (n = 370,000); TR-FRET, MBD2 binding to methylated oligonucleotide; AID 686964; in the data active = inhibition above about 13%
UHRF1 binding: human UHRF1 methylated DNA binding inhibitors; UHRF1 binding to methylated oligo, TR-FRET; AID 687016; actives 0.75% (n = 370,000); inhibition, % at 4.4 µM;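 also: UHRF1 SRA domain binding a hemimethylated CpG hairpin DNA probe; 0% = median of test compound wells and 100% = reference inhibitor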
PRMT1 FP inh: blocks human protein arginine methyltransferase 1. Q99873. recombinant PRMT1, activity-based probe fluorescence polarization. inhibition, % at 2.79 µM. actives 1.3% (n = 370,000). AID 652257;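 active = inhibition above about 21% made by adding two undisclosed values, limit read from the data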
Target sequence (Q99873 whole entry, looked up): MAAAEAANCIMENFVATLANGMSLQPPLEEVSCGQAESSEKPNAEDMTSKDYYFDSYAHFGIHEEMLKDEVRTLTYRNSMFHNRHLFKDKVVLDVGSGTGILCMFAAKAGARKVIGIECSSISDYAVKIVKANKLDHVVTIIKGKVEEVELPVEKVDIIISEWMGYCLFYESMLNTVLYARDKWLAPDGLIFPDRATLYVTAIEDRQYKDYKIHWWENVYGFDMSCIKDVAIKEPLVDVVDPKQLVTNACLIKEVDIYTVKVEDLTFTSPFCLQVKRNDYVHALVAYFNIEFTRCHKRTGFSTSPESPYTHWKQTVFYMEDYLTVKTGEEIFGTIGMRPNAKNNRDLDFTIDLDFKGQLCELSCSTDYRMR
UHRF1 ctr MBD2: counter-screen for MBD2 inhibitors: human UHRF1 methylated DNA binding inhibitors; shares compounds with MBD2 inh; UHRF1 binding to methylated oligonucleotide, TR-FRET; inhibition, % at 4.4 µM; actives 25% (n = 1,000); AID 720530;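 also: UHRF1 SRA domain binding a labeled hemimethylated CpG hairpin DNA; 0% = vehicle only and 100% = reference inhibitor with vehicle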
MBD2 DBD conf: confirmation of human MBD2-DBD methylated oligonucleotide binding inhibitors. shares compounds with MBD2 inh. TR-FRET MBD2-DBD binding to methylated oligonucleotide. inhibition, % at 4.4 µM. actives 26% (n = 1,000); in the data active = inhibition above about 14%
* marks the source's active call; other numbers are inactive results; nt = not tested or not shown. Rule as the data show it, unless noted: active = inhibition above about 21%; inactive = the rest.

SMILES | PfGluPho inh | PfM18AAP inh | MBD2 inh | UHRF1 binding | PRMT1 FP inh | UHRF1 ctr MBD2 | MBD2 DBD conf
CCCCC(=O)Nc1ccc(N2CCN(c3ccc(F)cc3)CC2)cc1 | 2 | -3 | 34* | 4 | 0 | 3 | 2
COC(=O)c1nnn(-c2nonc2N)c1CN1CCCC1 | 1 | -2 | 31* | 2 | 3 | 3 | 3
O=C(COC(=O)c1ccccc1O)NC(=O)c1ccc(OC(F)F)cc1 | 4 | nt | 2 | 2 | 2 | nt | nt
CCCNC(=O)N1[C@@H](CO)[C@H](c2ccc(C3=CCCC3)cc2)[C@@H]1CN(CC)S(=O)(=O)c1ccccc1[N+](=O)[O-] | nt | nt | 1 | -2 | 0 | nt | nt
CCC1CCCCN1C(=O)CSc1nnc(CNC(=O)c2c(F)cccc2Cl)o1 (stereo not drawn) | -2 | -6 | -3 | 0 | -2 | nt | nt
CCCc1nc2c3ccccc3ccn2c1Cc1ccc(OC)cc1C | nt | nt | 16* | 26* | 8 | 10 | 6
COC(=O)c1ccccc1NC(=O)CSc1nc(O)cc(=O)n1C1CCCC1 | -8 | 1 | 13* | 24* | 16 | 5 | 2
COc1ccc(-c2nn(C)c3sc(C(=O)NCCN(C)C)cc23)cc1OC | 20 | 0 | 18* | 28* | -2 | 29* | 25*
CC(=O)CC[C@H]1CC[C@]2(CCCN(C(=O)c3ccno3)C2)O1 | nt | nt | -1 | 2 | 1 | nt | nt
Cc1nn2c(-c3ccc(Cl)cc3)nnc2s1 | -11 | -5 | 14* | -16 | 0 | 4 | 5
C[C@H]1[C@H](c2ccccc2)Oc2cc(Br)ccc2S(=O)(=O)N1Cc1ccc(Cl)cc1 | nt | nt | 1 | -1 | 0 | nt | nt
COc1ccc(OCc2nn3c(-c4ccccn4)nnc3s2)cc1 | 1 | -4 | 22* | 0 | 0 | 5 | 3
Cc1ccc(NC(=O)CCOc2ccccc2)cc1 | 7 | 2 | 59* | 0 | 1 | 4 | 3
COc1ccc(C(C)=O)cc1COC(=O)c1ccc2c(c1)OCO2 | 2 | -1 | 14* | 1 | 2 | 8 | 4
CCOC(=O)c1c(NC(=O)C2CCCCC2)sc2c1CCN(C(C)C)C2 | -2 | 2 | 16* | 2 | 4 | 5 | 5
c1ccc2c(c1)C1=NCCN1c1ccccc1-2 | -10 | nt | 26* | -12 | 2 | -1 | 39*
CCCCn1c(SCC(=O)Nc2sc3c(c2C(N)=O)CCC3)nnc1-c1ccccc1 | -5 | 6 | 13* | 20 | 4 | 6 | 2
CCOc1ncccc1C(=O)OCc1c(Cl)cccc1Cl | -12 | -8 | 8 | 6 | 2 | nt | nt
COc1ccc(C(=O)NN2CCCCC2)cc1OC | 1 | -9 | -4 | 1 | -2 | nt | nt
Cc1ccc(NC(=S)N(CCCN2CCN(C)CC2)Cc2cccs2)cc1 | -7 | 3 | 16* | 25* | 12 | 9 | 3
Cc1cc(NC(=O)c2ccc3[nH]c(C)c(C)c3c2)ccn1 | 46 | 3 | 14* | 1 | -5 | 10 | 3
C=CCN1[C@H](CO)[C@H](c2ccc(C#CC3(O)CCCC3)cc2)[C@@H]1C#N | nt | nt | 14* | 19 | 4 | 5 | 11
N#CC(C#N)=C1C=CC=CN1/C(=C\c1ccccc1)C(=O)c1cccs1 | 47 | 3 | -4 | -5 | 20 | nt | nt
C/C=C/C=[N+](\[O-])C(C)/C(=N/O)c1ccc(F)cc1 (stereo not drawn) | -18 | 12 | 14* | 5 | -1 | 1 | 1
O=C(CSc1ncccn1)N/N=C/c1cccc([N+](=O)[O-])c1 | 20 | -12 | 0 | 0 | -1 | nt | nt
SMILES | PfGluPho inh | PfM18AAP inh | MBD2 inh | UHRF1 binding | PRMT1 FP inh | UHRF1 ctr MBD2 | MBD2 DBD conf
O=C(CCS(=O)(=O)c1cc2c(cc1Cl)NC(=O)CO2)NCCc1ccccc1 | -6 | 1 | 31* | -1 | -5 | 7 | 0
COc1ccc2sc(-c3ccccc3OC)c(C#CCCO)c2c1 | 6 | nt | 15* | 17 | 2 | 9 | 7
CC(CCc1ccccc1)NC(=O)CN1CCN(Cc2ccc(Cl)cc2)C1=O (stereo not drawn) | 11 | 3 | 17* | 1 | 0 | 5 | 4
COc1ccc(NS(=O)(=O)c2ccc(SC)cc2)c(OC)c1 | 0 | 0 | 17* | 23* | 6 | 5 | 3
CC(C)(C)C1CCc2onc(C(=O)NCc3ccc(F)cc3)c2C1 (stereo not drawn) | 21 | -7 | 17* | 17 | 3 | 2 | 2
Cc1ccc(Cc2c(-c3ccccc3)nc3cc(C)ccn23)cc1 | 23 | nt | 17* | 27* | 13 | 13 | 6
CCCc1nc2c(C)cc(Br)cn2c1Cc1ccccc1 | nt | nt | 13* | 22* | 6 | 11 | 6
O=C(CSc1nnc(COc2ccccc2)n1-c1ccccc1)Nc1ccc2c(c1)OCO2 | nt | nt | 3 | 1 | 2 | nt | nt
COc1ccc(OC)c(CNS(=O)(=O)c2ccccc2Br)c1 | nt | nt | 2 | 3 | 2 | nt | nt
N=c1c2c(-c3ccccc3)c(-c3ccccc3)n(CCc3ccccc3)c2ncn1C1CCC(O)CC1 (stereo not drawn) | nt | nt | 1 | 0 | 1 | nt | nt
CC(C)C[C@H]1CN(CCCC[C@@H]2CNC(=O)C(=O)N2Cc2ccccc2)C(=O)C(=O)N1CC1CCCCC1 | nt | nt | 1 | 19 | -1 | nt | nt
COC(=O)[C@H](CC(C)C)N(Cc1cn(CC2CCCCC2)nn1)S(=O)(=O)c1ccc(F)cc1Br | nt | nt | 19* | 21* | -2 | 7 | 12
COc1ccc2c(c1)[C@@H](NC(=O)C(F)(F)F)[C@@H]1CCCC[C@]21c1ccccc1 | nt | nt | 1 | 1 | 4 | nt | nt
COc1cccc(-c2cc(C(C)=O)c3n(c2=O)CCC3)c1OC | nt | nt | -3 | -4 | -3 | nt | nt
Cc1ccccc1C1=CC(=O)CC(C)(C)C1=O | nt | nt | -2 | -1 | -3 | nt | nt
CCN(CC)c1ccc(/C=N/N(c2ccccc2)c2ccccc2)c(O)c1 | 12 | 0 | -6 | -3 | 1 | nt | nt
C[C@H]1CN([C@@H](C)CO)C(=O)CCCn2nncc2CO[C@H]1CN(C)S(=O)(=O)c1ccc(-n2cccn2)cc1 | 3 | nt | 16* | 1 | 0 | 3 | 3
O=C(NCC(c1cccs1)N1CCOCC1)c1cn(-c2ccccc2)nc1-c1ccc(Cl)cc1 (stereo not drawn) | 15 | nt | 14* | -5 | -1 | 7 | 3
COc1ccc(CCNC(=O)c2ccc(-c3cccc([N+](=O)[O-])c3)o2)cc1OC | 1 | 3 | 0 | -2 | -1 | nt | nt
CC12CCC(C/C1=N\N=C1\NC(=O)/C(=C\c3ccc(Cl)cc3)S1)C2(C)C (stereo not drawn) | -16 | -8 | 13* | 17 | 5 | 3 | 1
O=C(/C=C/c1ccc(-c2ccccc2[N+](=O)[O-])o1)c1ccco1 | 13 | 19 | 14* | 34* | 4 | 5 | -1
